SW480 rereplic: induces DNA re-replication in SW480 colon adenocarcinoma cells. SW480 DNA re-replication, Hoechst DNA content imaging, 48 h. Potency, µM (highest dose often 46.1 µM), without a hit: top-dose re-replication activation, usual class: activators. hit rate 1.8% among 340,000; note: potency is the fitted concentration of half-maximal effect; % of control where 0% means no effect; nearly all actives have a fitted effect of over 55% in size
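Image-based DNA-content assay: after two days of treatment, nuclei were labelled with the DNA dye Hoechst and imaged, and hits were compounds raising the count of nuclei showing high fluorescence intensity.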
MCF10A rereplic: DNA re-replication induction in MCF 10a cells; MCF 10A DNA re-replication, Hoechst nuclear intensity, 48 h; Potency, µM (top dose mostly 46.1 µM), without a hit: at the highest dose activity, positive = re-replication, hits mostly activators; hit rate 2.9% among 350,000; AID 624296; note: potency is the fitted concentration of half-maximal effect; % of control where 0% means no effect; nearly all actives have a fitted effect of over 50% in size
S-ASM inh: blocks human secretory acid sphingomyelinase; placental ASM, HMU-PC fluorogenic substrate, 60 min; hit rate 0.006% among 340,000; Potency, µM (titrated, usually from 57.5 µM), for the others: at the top dose activity change, negative = inhibition, actives largely listed as inhibitors; AID 504937; P17405; note: potency is the fitted concentration of half-maximal effect
Target sequence (P17405 47-631 limits assumed): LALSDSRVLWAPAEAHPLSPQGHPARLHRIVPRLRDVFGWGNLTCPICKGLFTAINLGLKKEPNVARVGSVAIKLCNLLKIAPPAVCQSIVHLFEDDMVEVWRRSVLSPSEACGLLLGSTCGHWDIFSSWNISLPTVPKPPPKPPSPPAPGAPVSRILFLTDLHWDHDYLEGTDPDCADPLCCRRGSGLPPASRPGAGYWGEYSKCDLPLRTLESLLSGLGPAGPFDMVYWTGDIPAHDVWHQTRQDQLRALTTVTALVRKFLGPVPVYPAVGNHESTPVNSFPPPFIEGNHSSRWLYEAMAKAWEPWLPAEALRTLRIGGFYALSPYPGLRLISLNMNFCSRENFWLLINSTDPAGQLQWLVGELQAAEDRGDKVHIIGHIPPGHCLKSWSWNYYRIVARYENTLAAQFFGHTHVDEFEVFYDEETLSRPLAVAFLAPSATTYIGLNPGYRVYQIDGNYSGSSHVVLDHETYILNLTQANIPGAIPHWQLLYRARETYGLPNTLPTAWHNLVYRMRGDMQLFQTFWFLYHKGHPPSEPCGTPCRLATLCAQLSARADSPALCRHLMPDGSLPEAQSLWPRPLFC
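Human placenta-derived ASM preincubated with compound 10 min at room temperature, then reacted with 9 uM (final) fluorogenic HMU-PC substrate for 60 min at 37 C. Stop solution raises pH to 10; fluorescence read at Ex 386/Em 447 nm.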
KB-V1 MDR tox: KB-V1 MDR subline cytotoxicity. KB-V1 MDR cells viability, CellTiter-Glo, 72 h. Potency, µM (series often up to 46.1 µM), most hits filed as cytotoxic. hit rate 3.4% among 400,000. AID 1347076; note: potency is the fitted concentration of half-maximal effect; % is set by controls: 0 for no effect and ±100 for the full control effect; nearly all actives have a fitted effect of over 60% in size
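Potencies derive from concentration-effect curves fitted to normalized luminescence (CellTiter-Glo) of KB-V1 cells treated for 72 h at 37 degrees C in phenol-red-free DMEM containing 10% FBS.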
Giardia killer: Giardia lamblia killing; Giardia lamblia trophozoite viability; activity change, % at 7.66 µM, hits read low; hit rate 0.15% among 340,000; in the data active = activity change below about -80%; inconclusive = between about -30% and that limit;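 note: parasites exposed to compound for two days anaerobically before the ATP read; % is set by controls: 0 for no effect and ±100 for the full control effect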
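Media and compound were dispensed first, then trophozoites at 100 cells/well; plates sat 48 hrs at 37 deg C without oxygen before ATP luminescence reagent was added and read after 15-30 min at room temperature.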
KB-3-1 cytotox: KB-3-1 parental cell cytotoxicity; KB-3-1 viability, CellTiter-Glo ATP luminescence, 72 h; Potency, µM (highest dose often 46.1 µM), usual class: cytotoxic; hit rate 1.4% among 400,000; AID 1347075; note: potency is the fitted concentration of half-maximal effect; % is set by controls: 0 for no effect and ±100 for the full control effect; nearly all actives have a fitted effect of over 60% in size
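Multi-concentration cytotoxicity screen in KB-3-1 cells grown in DMEM lacking phenol red with 10% FBS. After 72 h at 37 °C with compound, ATP-dependent luminescence was recorded.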
* = called active by the depositor; i = inactive; ? = inconclusive; . = no result given; [ ] = another dose, or the depositor's remark. Only some compounds are listed: those with a hit (about 6.9% of all), similar ones and a draw of the others. Unless noted, calls come from the whole dose curve; as a rule, active = well fitted curve in the direction sought with a large enough effect; inconclusive = small, poorly fitted or top-dose-only effect, or another doubt; inactive = no such curve, though single readings can be large; an effect the other way counts as inactive or inconclusive.

SMILES	SW480 rereplic	MCF10A rereplic	S-ASM inh	KB-V1 MDR tox	Giardia killer	KB-3-1 cytotox
Cc1cccc(NC(=S)NCC(C)CSc2ccc(Cl)cc2)c1 (centres undefined)	?	18µM*	-5%	?	-24	?
COCCCNC(=O)CSc1nc2ccccc2c(=O)n1CCCN1CCCCC1	-14%	-7%	-1%	i	-28	i
COc1ccc2c(CNC3CCCCCC3)c(C(=O)O)n(Cc3ccccc3F)c2c1	.	.	.	i	.	i
CCNC(=O)CN(CCc1ccccc1)S(=O)(=O)c1ccc(OC)cc1	-6%	-3%	-1%	21µM*	-7	i
N=c1c2c(-c3ccccc3)c(-c3ccccc3)n(Cc3ccco3)c2ncn1Cc1ccco1	2%	?	-7%	?	14	16µM*
CCOC(=O)CSc1nc(-c2ccncc2)ccc1C#N	4%	12µM*	5%	i	-22	i
CCOc1ccc(OCC)c(NC(=O)C2CCN(c3nnc(-n4cccc4)s3)CC2)c1	.	.	.	i	.	i
CC(C)c1ccc(-n2nc3ccc(N)cc3n2)cc1	23µM*	23µM*	i	i	?	i
O=c1c([N+](=O)[O-])c(O)c2ccccc2n1Cc1ccccc1	-16%	6%	-1%	i	4	i
CCc1cccc(CC)c1NC(=O)C1SC(=Nc2ccccc2C)C(c2nc3ccccc3s2)=C1N (centres undefined)	8.2µM*	?	-3%	i	0	?
CC1(C)SC2[C@@H](N=CN3CCCCCC3)C(=O)N2[C@H]1C(=O)O (some centres undefined)	-10%	0%	.	.	.	.
Cc1cccc(/C=C/c2nc3ccccc3c(=O)[nH]2)c1	5.2µM*	8.2µM*	10%	?	1	?
Cc1ccc(F)cc1NC(=O)c1ccc(NS(=O)(=O)c2ccc(Br)s2)cc1	?	?	-12%	16µM*	5	i
Cc1ccc(-n2c(O)c(/C=N/NC(=O)C3COc4ccccc4O3)c3ccccc3c2=O)cc1 (centres undefined)	?	?	32%	?	17	?
CC(C)(C)NC(=O)CN(C(=O)c1ccc(CN2CCOCC2)o1)c1ccc2c(c1)OCCO2	4%	15%	4%	i	-3	i
O=C(CSc1nc(-c2ccccc2)cs1)N1CCN(C(=O)c2ccco2)CC1	7%	1%	-7%	18µM*	-19	i
Cn1ncc2c(O/N=C(\N)c3ccc(C(F)(F)F)cc3)ncnc21	7.3µM*	?	-5%	?	16	?
COc1ccc(C(=O)/C=C2/C(=O)Nc3ccccc32)cc1OC	?	8.2µM*	-8%	i	8	i
CC(Sc1nnc(CN2CCCC2)n1Cc1ccccc1)C(=O)Nc1ccc(F)c(F)c1F (centres undefined)	-3%	25%	2%	1µM*	-13	i
CC1C(=O)C(=O)C=CN1C (centres undefined)	-2%	6%	.	.	.	.
COc1ccc2c(=O)n3nc(Nc4cccc(N5CCN(C)CC5)c4)sc3nc2c1	.	.	.	i	.	i
CC(=O)Nc1cccc(NC(=O)c2cc(-c3cccnc3)nc3ccc(Cl)cc23)c1	-1%	?	-13%	i	-1	i
O=[N+]([O-])c1cc(S(=O)(=O)NCCN2CCOCC2)ccc1Sc1nnnn1-c1ccccc1	15µM*	?	-1%	i	-9	13µM*
COc1ccccc1NS(=O)(=O)c1ccc(NN=C2CCCC2)c([N+](=O)[O-])c1	-1%	11%	-7%	2.9µM*	1	i
O=C1C(=O)c2cccnc2-c2ncccc21	.	.	.	18µM*	.	3.7µM*
SMILES	SW480 rereplic	MCF10A rereplic	S-ASM inh	KB-V1 MDR tox	Giardia killer	KB-3-1 cytotox
NS(=O)(=O)c1ccc(N2N=C(c3ccccc3)CC2c2cccc(Cl)c2)cc1 (centres undefined)	3.7µM*	?	i	i	1	i
CCOCCn1ccc2c(OCC(=O)Nc3cccc(F)c3)cccc2c1=O	.	.	.	i	.	i
O=C(N/N=C\c1cc(Cl)ccc1O)c1ccc(S(=O)(=O)N2CCCCC2)cc1	7.3µM*	15µM*	-3%	?	-23	?
C/C(=N\N=C1\NC(=O)C(CC(=O)Nc2ccc(C)c(Cl)c2)S1)C(C)(C)C (centres undefined)	3%	?	-24%	i	-14	i
O=C(NC1CCCc2ccccc21)C1CCN(S(=O)(=O)c2cccc(C(F)(F)F)c2)CC1 (centres undefined)	?	8%	1%	23µM*	9	i
CCn1c(=O)c2cc(C(=O)N(C)CC(OC)OC)sc2c2ccccc21	-9%	-3%	3%	i	20	i
CC(C)(C)c1ccc(CSc2nc3c(c(=O)[nH]2)CCCC3)cc1	.	.	.	i	.	i
O=C(Nc1ccc2ccccc2c1)Nc1nnc(Br)s1	.	.	.	i	.	?
COc1ccc(NC(=O)CCNS(=O)(=O)c2ccc3c(c2)CCCC(=O)N3)cc1	.	.	.	i	.	i
CCOC(=O)c1cccc(NC(=O)CCS(=O)(=O)c2ccc3c(c2)CCN3C(=O)CC)c1	.	.	.	i	.	i
Cc1ccc2nc(-c3cccc(Br)c3)cc(C(=O)NCC3CCCO3)c2c1 (centres undefined)	21%	26µM*	-5%	i	3	i
Cc1cccc(NC(=S)N(C)Cc2cn(C)c3ccccc23)c1	-5%	23%	-1%	?	6	i
CCn1cc(S(=O)(=O)c2ccc(OC)cc2)c(=O)c2cc(OC)ccc21	-2%	6%	0%	i	6	i
COC(=O)C1=CN(Cc2ccccc2)C=C(C(=O)OC)C1c1cc(F)ccc1F	?	21µM*	i	i	8	i
COc1cc2nc(N(CCCN(C)C)C(=O)c3ccc(S(=O)(=O)N4CCc5ccccc54)cc3)sc2cc1OC	?	5%	-4%	i	22	i
CCc1ccc(N2CC(C(=O)Nc3ccc(C)c(S(=O)(=O)N4CCOCC4)c3)CC2=O)cc1 (centres undefined)	0%	1%	?	23µM*	18	i
O=c1cc(-c2ccccc2)[nH]c2ccccc12	?	1.3µM*	0%	?	-22	0.65µM*
COc1ccccc1-c1cc(C(F)(F)F)nc(NCc2cccs2)n1	8%	?	-5%	21µM*	14	i
COc1ccc(/C=C/C(=O)c2c(O)ccc3c(C)cc(=O)oc23)cc1	-4%	21µM*	6%	i	-10	i
CN(C)S(=O)(=O)c1cccc(C(=O)NCCNC(=O)c2cccc(S(=O)(=O)N(C)C)c2)c1	-4%	-14%	2%	i	?	i
Cc1cc(C(=O)NCCc2ccc(Cl)cc2)c2c(C)nn(-c3ccccc3)c2n1	.	.	.	i	.	i

From PubChem
